DRD3 agonist: activates the human D3 dopamine receptor | P35462 | D3R DiscoveRx beta-arrestin cells, luminescence, 90 min | max activation, % | 410,000 tested, 0.58% active | AID 652048; in the data active = max activation above about 30%; also: 0% is about no effect
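Agonist-mode cell screen: cells plated at 1500/well and incubated overnight at 37 °C, then exposed to library compounds for 90 min at 37 °C. Detection reagent was added for 30–60 min at room temperature, and luminescence was read.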
GLP1R inv ag: inverse agonists of human GLP-1 receptor; Potency, µM (top dose mostly 38.3 µM), inactives show top-dose activity change, negative = inhibition, actives largely listed as inhibitors; P43220; HEK293 GLP-1R CRE-luciferase, luminescence, 24 h; GLP-1R form is constitutively active; 410,000 tested, 1.6% active; AID 624417; also: potency is read from the fitted curve at half-maximal effect; % is scaled to controls: 0 for no effect and ±100 for the full control effect; nearly all actives have a fitted effect of over 55% in size
Target sequence (P43220 whole entry, looked up): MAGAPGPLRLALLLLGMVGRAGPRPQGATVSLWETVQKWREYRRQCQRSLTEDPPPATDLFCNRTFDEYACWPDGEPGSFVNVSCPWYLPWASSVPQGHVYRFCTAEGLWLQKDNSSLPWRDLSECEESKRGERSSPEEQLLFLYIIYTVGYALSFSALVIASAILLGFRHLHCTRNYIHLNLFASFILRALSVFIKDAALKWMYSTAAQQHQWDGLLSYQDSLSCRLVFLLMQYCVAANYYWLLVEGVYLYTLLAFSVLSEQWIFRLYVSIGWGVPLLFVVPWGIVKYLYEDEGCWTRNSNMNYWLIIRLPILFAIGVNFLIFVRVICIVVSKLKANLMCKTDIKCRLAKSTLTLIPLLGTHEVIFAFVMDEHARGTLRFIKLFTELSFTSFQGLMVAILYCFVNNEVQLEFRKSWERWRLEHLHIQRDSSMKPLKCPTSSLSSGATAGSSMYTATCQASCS
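Cells are plated, allowed 12 hours at 37 deg C, then treated with compounds for 24 hr before luciferase detection reagent is added and luminescence is read after 12 min at room temperature. The HEK293 line carries constitutively active GLP-1R with a cAMP-responsive reporter.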
DRD3 antagonist: antagonists of human D3 dopamine receptor. 360,000 tested, 2.5% active. max response, negative = inhibition, %. D3R cells, DiscoveRx beta-arrestin luminescence, antagonist mode; stronger effect = lower value; in the data active = max response below about -50%; inconclusive = no clear call, values can overlap the other calls; also: % is scaled to controls: 0 for no effect and ±100 for the full control effect
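Cells plated overnight at 1500 cells/well, then exposed to library compounds with dopamine controls for 90 minutes at 37 degrees C. DiscoveRx reagent added for 30–60 minutes at room temperature; luminescence read, quantitative HTS format.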
GLP1R ag: agonists of human GLP-1 receptor | HEK293 GLP-1R CRE-luciferase, luminescence, 4-6 h; cells express a hypersensitive GLP-1R form | Potency, µM (doses to about 45.6 µM), without a hit: at the highest dose activation, most hits filed as activators | 380,000 tested, 0.007% active | AID 624172; also: potency is read from the fitted curve at half-maximal effect; % of control where 0% means no effect
Numbers without * were called inactive; ? = inconclusive; nt = not tested or not shown; ! = not confirmed by another sample. The list is not random: actives were taken first. Their share in the collection is about 4.3%. Unless noted, calls follow the shape of the dose curve; as a rule, active = well fitted curve in the direction sought with a large enough effect; inconclusive = small, poorly fitted or top-dose-only effect, or another doubt; inactive = no such curve, though single readings can be large; an effect the other way counts as inactive or inconclusive.

SMILES	DRD3 agonist	GLP1R inv ag	DRD3 antagonist	GLP1R ag
Clc1ccc(SCc2csc(N3CCOCC3)n2)cc1	3	?	-18	1%
CCn1c(SCC(=O)NCC2CCCO2)nc2c(c1=O)SC(C)C2 (centres undefined)	0	3%	3	2%
COc1cc(/C=C2\CCCc3c2nc2ccccc2c3C(=O)O)cc([N+](=O)[O-])c1O	-30	2%	-100*	-1%
COc1ccc(-c2cc(C(F)(F)F)n3nc(C(=O)OC(C)C)cc3n2)cc1	6	27%	nt	nt
O=C(COC(=O)c1cccc([N+](=O)[O-])c1)Nc1ccc(Cl)cn1	0	57%	5	5%
COc1ccc2nc(C)cc(Nc3ccc(N4CCN(C)CC4)cc3)c2c1	-4	5.6µM*	-13	11%
Cc1ccc(NC(=O)Cn2nnc(C(=O)Nc3ccc(C)c(C)c3)c2N)cc1	-7	-5%	-66*	-3%
CCN(CC)S(=O)(=O)c1cc(NC(=O)C(C)N2CCN(c3ccccn3)CC2)ccc1C (centres undefined)	3	?	23	4%
CSc1ccccc1OCc1cc(C(=O)N2CCc3c(Cl)cccc3C2)no1	32*	?	9	8%
CC(C)(C)C(=O)NC(NC(=S)Nc1sc2c(c1C#N)CCCC2)C(Cl)(Cl)Cl (centres undefined)	9	?	-55*	3%
CCOC(=O)CN(Cc1ccccc1)C(C(=O)NC1CCCCC1)c1ccc(OC)cc1 (centres undefined)	-15	-1%	nt	nt
Cc1ccc(C2CC(=O)NC(SCc3ccccc3)=C2C#N)o1 (centres undefined)	-3	0%	-62*	2%
Cc1cc(C(=O)NNC(=O)CN2C(=O)NC(C)(c3ccccc3)C2=O)c(C)o1 (centres undefined)	3	-9%	4	-8%
O=C(OCc1ccccc1)/C(=C/c1cccc(Br)c1)NC(=O)c1ccco1	10	10µM*	1	-3%
COCc1ccc(C(=O)Nc2cccc(S(=O)(=O)N(C)c3ccccc3)c2)cc1	10	?	25	15%
CCCCCCNC(=O)c1cccc(-c2ccc(C)c3ccccc23)n1	-17	11µM*	0	9%
COc1ccc(CNS(=O)(=O)c2ccc(C3CNC(=O)C3)cc2)cc1 (centres undefined)	3	0%	-142*	-8%
Clc1ccc(Cn2ncc3c(N4CCCC4)ncnc32)cc1	-1	32%	0	15%
CC(=O)C1=C(O)C(=O)N(CCc2c[nH]c3ccccc23)C1c1cccc(O)c1 (centres undefined)	4	-6%	?	-9%
Cc1cc(C)nc(SCc2ccc(C(=O)N/N=C/c3ccncc3)cc2)n1	-20	63%	-1	29%
c1ccc(-c2nnc(SCCC3OCCCO3)o2)cc1	103*	-14%	13	-8%
COc1cccc(C(=O)N2CCN(Cc3ccc4c(c3)OCO4)CC2)c1OC	-3	-25%	-67*	1%
CCOc1cc(C(=O)Nc2cc(C)ccn2)cc(OCC)c1OCC	-3	0%	6	-4%
CCOC(=O)Cc1ccc(NC(=O)Nc2cc3c(cc2N2CCCCC2)n(C)c(=O)n3C)cc1	8	-15%	nt	1%
CCCCOc1cccc(C(=O)N(Cc2ccc(Cl)cc2)C2CCS(=O)(=O)C2)c1 (centres undefined)	-9	?	nt	nt
SMILES	DRD3 agonist	GLP1R inv ag	DRD3 antagonist	GLP1R ag
COc1ccc(-c2coc3c(C(=O)NCCN(C)C)cccc23)c(C)c1	-15	11µM*	9	3%
CCCNC(=O)C(Cc1cccc(Cl)c1)NC(=O)c1ccccc1 (centres undefined)	2	19%	18	2%
CN1CCN(c2sc(S(C)(=O)=O)nc2S(=O)(=O)c2ccc(Cl)cc2)CC1	-2	?	-2	-5%
O=S(=O)(c1ccccc1)c1nnn2c1nc(NCc1ccccc1)c1cc(Cl)ccc12	2	-14%	nt	nt
CC/C(=N\NC(=O)c1nnn(-c2nonc2N)c1-c1cccs1)c1ccccc1	-7	7.9µM*	-15	7%
O=C(Nc1ccccc1)OCC1CCCN2CCCCC12 (centres undefined)	-14	-3%	-53*	-8%
Cc1cccc(-n2cc(CN(C)Cc3nccn3C)c(-c3cccc(F)c3)n2)c1	-9	?	?	-5%
CCN(CC)c1ccc(NC(=O)CN(C)Cc2cccs2)cc1	-21	11µM*	-15	14%
COc1ccc(C(=S)Nc2ccc(C)cc2)cc1	-11	-6%	-67*	9%
CCOc1cc(CNC(=O)c2ccc3c(c2)N(C)C(=O)C2CCCCN32)cc(OCC)c1OCC (centres undefined)	-15	3%	nt	nt
COc1ccc(N(C)C(=O)Cn2cc(S(=O)(=O)N3CCN(c4ccccc4F)CC3)c3ccccc3c2=O)c(OC)c1	-11	?	nt	1%
CC(=O)CCC(=O)O	0	nt	nt	-5%
COc1ccccc1CNC(=O)c1cnc(N(C)C)nc1	3	7%	nt	nt
CC1(C)N=C(c2ccccc2)C(=O)N1	10	8%	14	1%
CCOC(=O)c1oc2cc(O)ccc2c(=O)c1-c1ccccc1OC	-15	4%	-61*	10%
COc1ccc(N(CC(=O)NC2CC3CCC2C3)S(=O)(=O)c2ccc(C)cc2)cc1OC (centres undefined)	-11	15%	-28	8%
COc1cc(C(=O)NNC(=O)C2CC2)cc(OC)c1OC	-6	4%	-15	-6%
COc1ccccc1-n1c(SCC(=O)NCC2CCCO2)nc2c([nH]c3ccccc32)c1=O (centres undefined)	-19	12%	-57*	9%
O=C1NC[C@H](Cc2ccccc2)N(CC2CCN(CCc3ccc(-c4ccccc4)cc3)CC2)C1=O	-46	?	-78*	-3%
Cc1cccc(NC(=S)NC2CCN(Cc3ccccc3)CC2)c1C	-1	?	-53*	6%
O=C1CCC(O)CCN1CCSc1ccccc1 (centres undefined)	-13	14%	-4	-2%
COc1ccc(-c2nc(SCC(=O)c3ccc(OC)c(Br)c3)n[nH]2)cc1	-23	?	nt	nt
COc1ccc(OCC(=O)N2CCC(Cc3ccccc3)CC2)cc1	32*	?	10	10%
Cc1cccc(-c2cccc(NC(=O)C3CCCN(C(=O)c4csc(C)n4)C3)c2)c1 (centres undefined)	1	5µM*	3	7%
CCOc1cc(CNC2CCCC2)cc(Cl)c1OCc1ccc(F)cc1	-15	?	-13	-1%
COc1ccc(NC(=O)c2oc3c(c2C)-c2nn(Cc4ccccc4Cl)cc2CC3)cc1OC	-3	?	nt	nt
CCC[C@H](N[C@@H](C)C(=O)N1[C@@H]2CCCC[C@H]2C[C@H]1C(=O)O)C(=O)OCC	nt	nt	nt	-4%
Cn1c(/C(C#N)=C(\O)c2cccc(F)c2)nc2ccccc21	0	12%	-51*	3%
CSc1nc(-c2ccccc2)nc(N2CCN(C)CC2)c1C(C)=O	-23	3.2µM*	-55*	3%
CCOC(=O)C1CCCN(C(=O)Cn2cnc3c2c(=O)n(C)c(=O)n3C)C1 (centres undefined)	32*	5%	15	-12%

Source: PubChem BioAssay (National Center for Advancing Translational Sciences (NCATS))
